The term residual activity denotes the signal under treatment as a percentage of the control signal.

The target of test [1] is T1, Serine/threonine-protein kinase TBK1 (Homo sapiens) (UniProt Q9UHD2).
T1 sequence (whole entry): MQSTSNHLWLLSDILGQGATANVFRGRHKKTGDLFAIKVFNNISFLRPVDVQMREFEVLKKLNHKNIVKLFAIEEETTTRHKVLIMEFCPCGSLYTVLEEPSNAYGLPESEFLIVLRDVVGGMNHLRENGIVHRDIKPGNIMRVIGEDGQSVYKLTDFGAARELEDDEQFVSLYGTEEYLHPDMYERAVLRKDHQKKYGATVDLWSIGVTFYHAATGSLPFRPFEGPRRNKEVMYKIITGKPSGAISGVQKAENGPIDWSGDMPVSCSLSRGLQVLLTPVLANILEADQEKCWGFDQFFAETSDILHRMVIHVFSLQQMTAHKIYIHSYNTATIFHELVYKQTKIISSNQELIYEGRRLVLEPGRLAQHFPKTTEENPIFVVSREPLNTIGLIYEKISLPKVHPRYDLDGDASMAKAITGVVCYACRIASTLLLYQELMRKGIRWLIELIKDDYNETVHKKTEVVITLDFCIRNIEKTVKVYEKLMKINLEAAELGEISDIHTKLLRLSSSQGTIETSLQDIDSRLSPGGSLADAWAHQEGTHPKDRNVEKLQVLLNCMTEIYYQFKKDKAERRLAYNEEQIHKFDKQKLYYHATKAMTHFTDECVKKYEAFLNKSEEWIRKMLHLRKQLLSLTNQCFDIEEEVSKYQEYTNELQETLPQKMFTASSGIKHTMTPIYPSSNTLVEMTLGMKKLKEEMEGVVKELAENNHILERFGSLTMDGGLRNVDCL
The following applies: at 10 µM.

Test [2] deals with T2, TGF-beta receptor type-1 (Homo sapiens) (UniProt P36897).
T2 sequence (whole entry): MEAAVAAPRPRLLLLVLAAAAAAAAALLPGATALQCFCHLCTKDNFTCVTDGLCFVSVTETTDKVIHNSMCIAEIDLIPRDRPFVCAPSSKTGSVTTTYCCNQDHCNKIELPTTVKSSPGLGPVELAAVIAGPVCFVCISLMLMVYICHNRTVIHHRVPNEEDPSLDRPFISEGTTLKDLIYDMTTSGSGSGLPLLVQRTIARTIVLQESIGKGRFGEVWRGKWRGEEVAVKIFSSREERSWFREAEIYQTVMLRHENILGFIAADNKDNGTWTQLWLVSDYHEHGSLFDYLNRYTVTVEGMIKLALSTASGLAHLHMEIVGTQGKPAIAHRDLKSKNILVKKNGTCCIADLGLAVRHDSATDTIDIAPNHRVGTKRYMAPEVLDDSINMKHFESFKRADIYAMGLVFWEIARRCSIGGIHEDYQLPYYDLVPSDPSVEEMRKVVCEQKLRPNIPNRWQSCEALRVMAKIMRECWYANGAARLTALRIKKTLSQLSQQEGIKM
Conditions: at 1 µM.

Test [3] concerns the target T2, TGF-beta receptor type-1 (Homo sapiens). Conditions: at 10 µM.
Test [4] deals with Insulin-like growth factor 1 receptor (Homo sapiens) (UniProt P08069). The following applies: at 1 µM.
For test [5] the target is unchanged. Conditions: at 10 µM.
The target in test [6] is T3, Inhibitor of nuclear factor kappa-B kinase subunit alpha (Homo sapiens) (UniProt O15111).
T3 sequence (whole entry): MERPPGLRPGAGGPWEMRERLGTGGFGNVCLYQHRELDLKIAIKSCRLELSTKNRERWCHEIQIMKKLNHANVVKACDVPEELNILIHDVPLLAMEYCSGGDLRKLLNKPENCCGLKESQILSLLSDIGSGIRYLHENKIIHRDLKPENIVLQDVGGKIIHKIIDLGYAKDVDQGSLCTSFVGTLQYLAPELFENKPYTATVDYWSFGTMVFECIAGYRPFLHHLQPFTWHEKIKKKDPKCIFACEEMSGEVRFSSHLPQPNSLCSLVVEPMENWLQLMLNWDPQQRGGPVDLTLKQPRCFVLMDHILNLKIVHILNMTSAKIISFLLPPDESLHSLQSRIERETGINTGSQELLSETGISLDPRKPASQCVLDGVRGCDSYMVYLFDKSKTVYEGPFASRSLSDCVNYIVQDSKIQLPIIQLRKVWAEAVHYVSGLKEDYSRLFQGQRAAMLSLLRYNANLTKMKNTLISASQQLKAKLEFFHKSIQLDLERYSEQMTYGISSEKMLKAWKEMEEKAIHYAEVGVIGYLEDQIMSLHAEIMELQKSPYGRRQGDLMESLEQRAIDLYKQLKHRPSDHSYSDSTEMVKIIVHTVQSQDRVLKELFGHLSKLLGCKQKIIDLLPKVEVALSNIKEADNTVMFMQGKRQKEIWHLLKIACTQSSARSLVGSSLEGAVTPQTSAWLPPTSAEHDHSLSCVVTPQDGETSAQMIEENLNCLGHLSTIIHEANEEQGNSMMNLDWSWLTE
Conditions: at 1 µM.

Test [7] has as its target T3, Inhibitor of nuclear factor kappa-B kinase subunit alpha (Homo sapiens). The following applies: at 10 µM.
The target of test [8] is T4, Inhibitor of nuclear factor kappa-B kinase subunit beta (Homo sapiens) (UniProt O14920).
T4 sequence (whole entry): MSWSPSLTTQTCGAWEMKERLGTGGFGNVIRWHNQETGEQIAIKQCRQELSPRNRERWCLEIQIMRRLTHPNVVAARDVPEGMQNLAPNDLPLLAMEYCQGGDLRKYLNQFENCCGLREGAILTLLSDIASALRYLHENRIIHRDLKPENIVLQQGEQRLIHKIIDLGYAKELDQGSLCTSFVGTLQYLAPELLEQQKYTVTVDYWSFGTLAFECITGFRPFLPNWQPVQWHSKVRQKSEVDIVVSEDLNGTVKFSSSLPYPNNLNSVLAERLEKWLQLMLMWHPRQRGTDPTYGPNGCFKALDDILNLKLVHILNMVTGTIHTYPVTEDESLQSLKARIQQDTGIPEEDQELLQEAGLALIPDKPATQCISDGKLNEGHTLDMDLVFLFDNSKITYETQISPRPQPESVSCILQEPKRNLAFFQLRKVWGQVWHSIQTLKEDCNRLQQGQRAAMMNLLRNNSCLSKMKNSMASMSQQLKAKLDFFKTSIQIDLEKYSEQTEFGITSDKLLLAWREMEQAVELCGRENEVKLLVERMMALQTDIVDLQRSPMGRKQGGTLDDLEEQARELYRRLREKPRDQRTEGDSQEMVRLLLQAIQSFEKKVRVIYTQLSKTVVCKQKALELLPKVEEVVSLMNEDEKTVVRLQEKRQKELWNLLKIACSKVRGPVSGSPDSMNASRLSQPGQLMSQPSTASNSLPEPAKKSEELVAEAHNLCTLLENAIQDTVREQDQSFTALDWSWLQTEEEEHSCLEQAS
The following applies: at 1 µM.

The target of test [9] is T4, Inhibitor of nuclear factor kappa-B kinase subunit beta (Homo sapiens). Conditions: at 10 µM.
Test [10] deals with Insulin receptor (Homo sapiens) (UniProt P06213). Conditions: at 1 µM.
Sequence of Insulin receptor (Homo sapiens) (P06213 28-758 limits assumed): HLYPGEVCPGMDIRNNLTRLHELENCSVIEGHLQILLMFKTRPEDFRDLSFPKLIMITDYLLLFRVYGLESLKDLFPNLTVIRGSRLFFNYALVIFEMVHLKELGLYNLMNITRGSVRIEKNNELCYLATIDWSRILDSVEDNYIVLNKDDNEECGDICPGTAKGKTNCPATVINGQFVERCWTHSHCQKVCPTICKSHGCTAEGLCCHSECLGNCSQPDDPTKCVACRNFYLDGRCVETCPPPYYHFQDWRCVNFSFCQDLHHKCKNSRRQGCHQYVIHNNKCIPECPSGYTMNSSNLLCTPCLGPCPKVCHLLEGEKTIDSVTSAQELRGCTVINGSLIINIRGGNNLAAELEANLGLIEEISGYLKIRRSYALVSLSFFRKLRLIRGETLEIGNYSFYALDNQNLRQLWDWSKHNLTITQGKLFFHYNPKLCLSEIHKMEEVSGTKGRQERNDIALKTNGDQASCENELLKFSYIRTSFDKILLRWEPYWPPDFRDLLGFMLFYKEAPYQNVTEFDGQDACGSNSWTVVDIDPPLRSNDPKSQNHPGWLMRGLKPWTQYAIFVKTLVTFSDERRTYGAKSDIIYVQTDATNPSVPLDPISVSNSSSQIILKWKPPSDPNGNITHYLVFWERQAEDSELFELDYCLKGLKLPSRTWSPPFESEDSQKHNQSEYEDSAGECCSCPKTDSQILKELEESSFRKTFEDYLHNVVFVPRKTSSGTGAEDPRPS
Sequence of Insulin receptor (Homo sapiens) (P06213 763-1382 limits assumed): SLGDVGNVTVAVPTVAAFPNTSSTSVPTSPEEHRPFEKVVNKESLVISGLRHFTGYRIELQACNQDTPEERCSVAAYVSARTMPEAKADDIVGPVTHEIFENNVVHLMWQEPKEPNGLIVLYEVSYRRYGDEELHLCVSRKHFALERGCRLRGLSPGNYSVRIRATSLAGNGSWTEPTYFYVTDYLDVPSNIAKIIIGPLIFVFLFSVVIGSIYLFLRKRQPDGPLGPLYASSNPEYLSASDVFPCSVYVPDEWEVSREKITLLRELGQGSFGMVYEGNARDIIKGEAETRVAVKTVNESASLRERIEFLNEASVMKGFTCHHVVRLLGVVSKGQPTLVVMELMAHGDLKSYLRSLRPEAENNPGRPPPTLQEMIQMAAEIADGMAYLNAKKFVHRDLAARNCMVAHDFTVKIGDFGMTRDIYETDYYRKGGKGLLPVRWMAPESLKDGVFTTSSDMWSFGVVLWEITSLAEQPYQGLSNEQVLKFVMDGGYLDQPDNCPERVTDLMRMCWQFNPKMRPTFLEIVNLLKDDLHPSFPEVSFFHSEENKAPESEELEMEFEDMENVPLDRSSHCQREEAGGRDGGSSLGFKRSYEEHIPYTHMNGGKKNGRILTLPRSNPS

Sequence of Insulin-like growth factor 1 receptor (Homo sapiens) (P08069 31-736 limits assumed): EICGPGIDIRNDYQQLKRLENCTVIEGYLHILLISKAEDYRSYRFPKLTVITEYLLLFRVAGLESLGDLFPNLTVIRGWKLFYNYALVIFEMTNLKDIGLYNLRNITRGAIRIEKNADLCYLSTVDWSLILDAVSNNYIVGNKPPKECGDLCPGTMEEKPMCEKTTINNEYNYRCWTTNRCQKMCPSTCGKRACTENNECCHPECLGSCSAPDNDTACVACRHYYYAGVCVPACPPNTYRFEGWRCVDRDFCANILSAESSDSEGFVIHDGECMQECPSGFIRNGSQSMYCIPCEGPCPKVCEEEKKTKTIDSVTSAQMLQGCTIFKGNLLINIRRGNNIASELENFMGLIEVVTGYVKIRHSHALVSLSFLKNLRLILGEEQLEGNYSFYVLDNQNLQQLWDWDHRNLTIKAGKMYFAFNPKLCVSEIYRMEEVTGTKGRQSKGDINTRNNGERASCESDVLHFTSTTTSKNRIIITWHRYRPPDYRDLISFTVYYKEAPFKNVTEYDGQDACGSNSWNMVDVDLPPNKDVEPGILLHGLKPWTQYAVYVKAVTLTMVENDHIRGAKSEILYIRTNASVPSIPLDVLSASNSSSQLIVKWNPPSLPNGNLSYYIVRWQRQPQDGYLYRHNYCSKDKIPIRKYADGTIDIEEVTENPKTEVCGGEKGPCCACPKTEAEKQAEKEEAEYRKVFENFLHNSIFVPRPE
Sequence of Insulin-like growth factor 1 receptor (Homo sapiens) (P08069 741-1367 limits assumed): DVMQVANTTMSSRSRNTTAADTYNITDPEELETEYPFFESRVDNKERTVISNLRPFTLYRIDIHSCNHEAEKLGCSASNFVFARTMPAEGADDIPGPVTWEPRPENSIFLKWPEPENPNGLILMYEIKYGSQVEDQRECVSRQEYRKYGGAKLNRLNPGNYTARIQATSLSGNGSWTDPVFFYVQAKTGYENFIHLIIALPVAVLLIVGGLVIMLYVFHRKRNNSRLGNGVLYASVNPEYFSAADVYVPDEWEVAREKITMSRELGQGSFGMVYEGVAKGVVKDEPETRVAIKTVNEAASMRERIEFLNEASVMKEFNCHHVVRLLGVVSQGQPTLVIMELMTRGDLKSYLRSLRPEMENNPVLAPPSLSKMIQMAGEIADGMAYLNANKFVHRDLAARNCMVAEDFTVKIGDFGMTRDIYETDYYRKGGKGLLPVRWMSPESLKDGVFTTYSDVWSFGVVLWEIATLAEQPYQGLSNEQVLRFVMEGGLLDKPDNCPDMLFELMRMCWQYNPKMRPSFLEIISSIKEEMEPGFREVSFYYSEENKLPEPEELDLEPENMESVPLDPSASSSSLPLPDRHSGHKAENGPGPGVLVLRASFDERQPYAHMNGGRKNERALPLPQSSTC

Consider `O=C(Nc1cccc(Nc2nccc(Nc3cccc(C(F)(F)F)c3)n2)c1)C1CC1`, for which the residual activity in test [1] was found to be 32%; in [2] it was 105%; in [3], 72%; in test [4], 90%; in [5] it was 96%; in [6], 113%. Also, the residual activity in test [7] was 88%; in [8], 74%; in test [9] it was 52%; in test [10] it was 22%.

The record behind these values is ChEMBL document CHEMBL2218924, “A broad activity screen in support of a chemogenomic map for kinase signalling research and drug discovery” (Biochem J, 2013).
